A short description of test [1]: kinase inhibitors against Plasmodium liver-stage infection, cell-based, known kinase inhibitor set, luminescence, hepatoma host viability (AID 624392; call rule not given here;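 also: infected cells incubated roughly two days before readout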). Particulars: Plasmodium liver stage in hepatoma cells, luciferase luminescence, concentration not given here; liver cell % of control: measured here: host liver cell viability; parasite % of control: stronger effect = lower value.

A short description of test [2]: modulators of glucocorticoid suppression of NF-kB, cell-based, luciferase, IL-1B stimulus, dexamethasone (AID 624486; call rule not given here;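 as to percent of negative control (+Dex): 100% = mean signal of vehicle control wells on the plate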). Particulars: NF-kB luciferase reporter, IL-1B + dexamethasone, luminescence; percent of negative control (+Dex): actives lie on both sides, concentration not given here; z-score: measured here: IL-1B alone, no Dex.
Test [3] can be described thus: kinase inhibitors altering Pseudomonas killing of worms, whole organism (AID 651566; call rule not given here;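 also: tested at 14 µM; sign flipped so higher z means a lower ratio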). The note with it: C. elegans killed by P. aeruginosa, survival ratio.
The nature of test [4]: activators of macrophage pro-inflammatory response, cell-based, murine, luminescence (AID 652131; call rule not given here). Particulars: murine macrophage pro-inflammatory reporter, stronger effect = higher value.
Test [5] is described as follows: survival rescue of mitochondrial mutant cells in low glucose, primary screen, MELAS cybrids, Rieske KO mouse fibroblasts, CellTiter-Glo (AID 1508586;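 active = mean z-score across replicates of 1.96 or higher in either the MELAS or the Rieske mutant cell line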;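 also: z relative to plate mean and SD of compound and empty wells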).
The nature of test [6]: ovarian cancer cell viability with rucaparib, profiling panel, oncology-focused library, rucaparib conditional (AID 1508598). Particulars: patient-derived ovarian cancer cells, CellTiter-Glo viability, 144 h, stronger effect = lower value.
Where [7] appears, read: MELAS cybrid survival, CellTiter-Glo 48 h, stronger effect = higher value.
[8] abbreviates: Rieske KO mouse fibroblast survival, CellTiter-Glo 72 h.
Setting [9] is: at 0.000305 µM, OCI-C5x cells, with rucaparib 10 µM, 100% = cells with rucaparib alone.
The mark [10] stands for this setting: at 0.000305 µM, OCI-C5x cells, without rucaparib.
The mark [11] stands for this setting: at 0.000305 µM, OCI-P5x cells, with rucaparib 20 µM, 100% = cells with rucaparib alone.
Where [12] appears, read: at 0.000305 µM, OCI-P5x cells, without rucaparib.
[13] abbreviates: at 0.00122 µM, OCI-C5x cells, with rucaparib 10 µM, 100% = cells with rucaparib alone.
Setting [14] is: at 0.00122 µM, OCI-C5x cells, without rucaparib.
Setting [15] is: at 0.00122 µM, OCI-P5x cells, with rucaparib 20 µM, 100% = cells with rucaparib alone.
Where [16] appears, read: at 0.00122 µM, OCI-P5x cells, without rucaparib.
The mark [17] stands for this setting: at 0.00488 µM, OCI-C5x cells, with rucaparib 10 µM, 100% = cells with rucaparib alone.
The mark [18] stands for this setting: at 0.00488 µM, OCI-C5x cells, without rucaparib.
Setting [19] is: at 0.00488 µM, OCI-P5x cells, with rucaparib 20 µM, 100% = cells with rucaparib alone.
[20] abbreviates: at 0.00488 µM, OCI-P5x cells, without rucaparib.
[21] abbreviates: at 0.0195 µM, OCI-C5x cells, with rucaparib 10 µM, 100% = cells with rucaparib alone.
The mark [22] stands for this setting: at 0.0195 µM, OCI-C5x cells, without rucaparib.
Setting [23] is: at 0.0195 µM, OCI-P5x cells, with rucaparib 20 µM, 100% = cells with rucaparib alone.
The mark [24] stands for this setting: at 0.0195 µM, OCI-P5x cells, without rucaparib.
[25] abbreviates: at 0.0781 µM, OCI-C5x cells, with rucaparib 10 µM, 100% = cells with rucaparib alone.
Where [26] appears, read: at 0.0781 µM, OCI-C5x cells, without rucaparib.
[27] abbreviates: at 0.0781 µM, OCI-P5x cells, with rucaparib 20 µM, 100% = cells with rucaparib alone.
The mark [28] stands for this setting: at 0.0781 µM, OCI-P5x cells, without rucaparib.
Setting [29] is: at 0.313 µM, OCI-C5x cells, with rucaparib 10 µM, 100% = cells with rucaparib alone.
[30] abbreviates: at 0.313 µM, OCI-C5x cells, without rucaparib.
[31] abbreviates: at 0.313 µM, OCI-P5x cells, with rucaparib 20 µM, 100% = cells with rucaparib alone.
[32] abbreviates: at 0.313 µM, OCI-P5x cells, without rucaparib.
Setting [33] is: at 1.25 µM, OCI-C5x cells, with rucaparib 10 µM, 100% = cells with rucaparib alone.
[34] abbreviates: at 1.25 µM, OCI-C5x cells, without rucaparib.
[35] abbreviates: at 1.25 µM, OCI-P5x cells, with rucaparib 20 µM, 100% = cells with rucaparib alone.
Setting [36] is: at 1.25 µM, OCI-P5x cells, without rucaparib.
Where [37] appears, read: at 5 µM, OCI-C5x cells, with rucaparib 10 µM, 100% = cells with rucaparib alone.
Where [38] appears, read: at 5 µM, OCI-C5x cells, without rucaparib.
The mark [39] stands for this setting: at 5 µM, OCI-P5x cells, with rucaparib 20 µM, 100% = cells with rucaparib alone.
[40] abbreviates: at 5 µM, OCI-P5x cells, without rucaparib.

Calls of active or inactive are those of the source.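 The calls were made as follows, unless noted: active = normalized viability below 100% at a tested concentration; inactive = the rest.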

`NC(=O)c1sc(-n2cnc3ccccc32)cc1OCc1ccccc1Br`: in test [1], the liver cell % of control was 77.6%. Also, the parasite % of control in test [1] was 256% (inactive). Besides, in test [2], the percent of negative control (+Dex) is 101% (inactive). Besides, the z-score is 0.185 in test [2]; -0.075 (inactive) in test [3]; 0.164 (inactive) in test [4]; -0.754 (inactive) in test [5] (setting [7]); -0.437 in test [5] (setting [8]).
Consider `CS(=O)(=O)CCNCc1coc(-c2ccc3ncnc(Nc4ccc(OCc5ccccc5)cc4)c3c2)c1`, for which the liver cell % of control in test [1] turned out to be 87.7%. Further, the parasite % of control in test [1] is 176% (inactive). For the same molecule, in test [2], the percent of negative control (+Dex) is 90% (inactive). The z-score was -0.13 in test [2]; -0.225 (inactive) in test [3]; 2.75 (inactive) in test [4]; -0.812 (inactive) in test [5] (setting [7]); -0.493 in test [5] (setting [8]).
`CS(=O)(=O)CCNCc1ccoc1-c1ccc2ncnc(Nc3ccc(OCc4ccccc4)cc3)c2c1` yielded a liver cell % of control in test [1] of 97.4%. The parasite % of control in test [1] is 112% (inactive). In addition, the percent of negative control (+Dex) in test [2] was 80% (inactive). The z-score in test [2] is -0.675; in test [3], 0.33 (inactive); in test [4], 3.01 (inactive); in test [5] (setting [7]), 0.221 (inactive); in test [5] (setting [8]), -0.404.
Molecule `COC(=O)Nc1nc2ccc(Sc3ccc(NC(=O)Nc4cc(C(F)(F)F)ccc4F)cc3)cc2[nH]1` displayed a liver cell % of control in test [1] of 136%. For the same molecule, in test [1], the parasite % of control is 195% (inactive). Besides, the percent of negative control (+Dex) in test [2] is 96.5% (inactive). Also, the z-score in test [2] is -0.175; in test [3], -0.56 (inactive); in test [4] it was 1.3 (inactive); in test [5] (setting [7]), -0.309 (inactive); in test [5] (setting [8]), -0.32.
Regarding `C[C@]12CC[C@H]3c4ccc(O)cc4CC[C@H]3[C@@H]1CC[C@H]2O`, the viability is 95.7% (active) in test [6] (setting [9]); 130% (inactive) in test [6] (setting [10]); 103% (inactive) in test [6] (setting [11]); 110% (inactive) in test [6] (setting [12]); 105% (inactive) in test [6] (setting [13]); 111% (inactive) in test [6] (setting [14]). Moreover, the viability in test [6] (setting [15]) is 101% (inactive); in test [6] (setting [16]), 116% (inactive); in test [6] (setting [17]), 109% (inactive); in test [6] (setting [18]), 124% (inactive); in test [6] (setting [19]), 104% (inactive); in test [6] (setting [20]), 112% (inactive). In addition, the viability in test [6] (setting [21]) was 99.5% (active); in test [6] (setting [22]) it was 115% (inactive); in test [6] (setting [23]), 109% (inactive); in test [6] (setting [24]) it was 112% (inactive); in test [6] (setting [25]) it was 100% (inactive); in test [6] (setting [26]), 119% (inactive). Besides, the viability in test [6] (setting [27]) is 108% (inactive); in test [6] (setting [28]), 109% (inactive); in test [6] (setting [29]), 108% (inactive); in test [6] (setting [30]) it was 118% (inactive); in test [6] (setting [31]) it was 100% (inactive); in test [6] (setting [32]), 114% (inactive). The viability in test [6] (setting [33]) is 100% (inactive); in test [6] (setting [34]) it was 124% (inactive); in test [6] (setting [35]), 110% (inactive); in test [6] (setting [36]), 113% (inactive); in test [6] (setting [37]), 81% (active); in test [6] (setting [38]) it was 94.8% (active). Further, the viability in test [6] (setting [39]) was 107% (inactive); in test [6] (setting [40]), 110% (inactive).
Take `COc1cc([C@H]2c3cc4c(cc3[C@@H](O[C@@H]3O[C@@H]5CO[C@@H](c6cccs6)O[C@H]5[C@H](O)[C@H]3O)[C@H]3COC(=O)[C@H]23)OCO4)cc(OC)c1O`: the viability is 104% (inactive) in test [6] (setting [9]); 117% (inactive) in test [6] (setting [10]); 100% (inactive) in test [6] (setting [11]); 116% (inactive) in test [6] (setting [12]); 115% (inactive) in test [6] (setting [13]); 111% (inactive) in test [6] (setting [14]). In addition, the viability in test [6] (setting [15]) is 102% (inactive); in test [6] (setting [16]), 109% (inactive); in test [6] (setting [17]) it was 97.4% (active); in test [6] (setting [18]) it was 104% (inactive); in test [6] (setting [19]), 100% (inactive); in test [6] (setting [20]) it was 109% (inactive). Moreover, the viability in test [6] (setting [21]) was 73.9% (active); in test [6] (setting [22]) it was 81.6% (active); in test [6] (setting [23]), 102% (inactive); in test [6] (setting [24]), 102% (inactive); in test [6] (setting [25]), 63.2% (active); in test [6] (setting [26]) it was 73.7% (active). Besides, the viability was 87.9% (active) in test [6] (setting [27]); 60.7% (active) in test [6] (setting [28]); 78.4% (active) in test [6] (setting [29]); 56.8% (active) in test [6] (setting [30]); 71% (active) in test [6] (setting [31]); 35.6% (active) in test [6] (setting [32]). Further, the viability in test [6] (setting [33]) is 33.4% (active); in test [6] (setting [34]), 21.2% (active); in test [6] (setting [35]), 54.6% (active); in test [6] (setting [36]) it was 23.6% (active); in test [6] (setting [37]) it was 8.34% (active); in test [6] (setting [38]) it was 7.07% (active). Further, the viability in test [6] (setting [39]) was 12.4% (active); in test [6] (setting [40]), 7.92% (active).
Consider `CO[C@H]1C[C@@H]2CC[C@@H](C)[C@@](O)(O2)C(=O)C(=O)N2CCCC[C@H]2C(=O)O[C@H]([C@@H](C)C[C@@H]2CC[C@@H](OCCO)[C@H](OC)C2)CC(=O)[C@H](C)/C=C(\C)[C@H](O)[C@@H](OC)C(=O)[C@H](C)C[C@H](C)/C=C/C=C/C=C/1C`, for which the viability in test [6] (setting [9]) is 103% (inactive); in test [6] (setting [10]), 135% (inactive); in test [6] (setting [11]), 91.8% (active); in test [6] (setting [12]), 83.4% (active); in test [6] (setting [13]), 106% (inactive); in test [6] (setting [14]), 120% (inactive). The viability in test [6] (setting [15]) is 88% (active); in test [6] (setting [16]) it was 74.1% (active); in test [6] (setting [17]), 120% (inactive); in test [6] (setting [18]), 115% (inactive); in test [6] (setting [19]) it was 85% (active); in test [6] (setting [20]), 72.9% (active). Also, the viability is 115% (inactive) in test [6] (setting [21]); 112% (inactive) in test [6] (setting [22]); 79.5% (active) in test [6] (setting [23]); 72.3% (active) in test [6] (setting [24]); 111% (inactive) in test [6] (setting [25]); 119% (inactive) in test [6] (setting [26]). Also, the viability was 86.3% (active) in test [6] (setting [27]); 73.1% (active) in test [6] (setting [28]); 110% (inactive) in test [6] (setting [29]); 111% (inactive) in test [6] (setting [30]); 88% (active) in test [6] (setting [31]); 67.8% (active) in test [6] (setting [32]). The viability was 115% (inactive) in test [6] (setting [33]); 103% (inactive) in test [6] (setting [34]); 73.4% (active) in test [6] (setting [35]); 60.4% (active) in test [6] (setting [36]); 123% (inactive) in test [6] (setting [37]); 120% (inactive) in test [6] (setting [38]). In addition, the figures for the viability in test [6] (setting [39]) and in test [6] (setting [40]) were 69.5% (active) and 59.4% (active), respectively.
For `NC(=O)c1cc(-c2ccc(F)cc2)cc(-c2ccncc2)c1N`, the liver cell % of control in test [1] was 110%. Besides, the parasite % of control in test [1] is 93.1% (inactive). Also, the percent of negative control (+Dex) in test [2] was 92.5% (inactive). The z-score is 0.27 in test [2]; 0.64 (inactive) in test [3]; -0.928 (inactive) in test [4]; -0.833 (inactive) in test [5] (setting [7]); 0.289 in test [5] (setting [8]).

Values taken from PubChem BioAssay.
